Results as given in PubChem BioAssay (EPA / NIEHS).
Active and inactive are the calls of the source. Rule for the calls: active = hit-call score of the fitted dose curve at least 0.9, where 1 is the maximum; inactive = score below 0.9.

Target: Transcription factor E2F1 (Homo sapiens) (UniProt Q01094)
Experiment: ATG_E2F_CIS: Attagene CIS-FACTORIAL HepG2 Assay for human E2F Transcription Factor 1 (AID 2282935)
Details: HepG2 Attagene cis-reporter, E2F reporter RNA transcripts; actives raise or lower the signal
Protocol: ATG_CIS is a cell-based, multiplexed-readout assay that uses HepG2, a human liver cell line, with measurements taken at 24 hours after chemical dosing in a 24-well plate.ATG_E2F_CIS is one of 52 assay component(s) measured or calculated from the ATG_CIS assay. It is designed to make measurements of mRNA induction, a form of inducible reporter, as detected with fluorescence intensity signals by Reverse transcription polymerase chain reaction (RT-PCR) and Capillary electrophoresis technology.Data from the assay component ATG_E2F_CIS was analyzed into 1 assay endpoint. This assay endpoint, ATG_E2F_CIS, was analyzed with bidirectional fitting relative to DMSO as the negative control and baseline of activity. Using a type of inducible reporter, measures of mRNA for gain or loss-of-signal activity can be used to understand the reporter gene at the transcription factor-level as they relate to the gene E2F1. Furthermore, this assay endpoint can be referred to as a primary readout, because this assay has produced multiple assay endpoints where this one serves a reporter gene function. To generalize the intended target to other relatable targets, this assay endpoint is annotated to the dna binding intended target family, where the subfamily is E2F transcription factor.
Human liver HepG2 cells are transiently transfected with multiple reporter transcription units (MRTUs) in 6-well plates using FuGene 6 reagent (Roche; 3 ml FuGene/1 mg DNA). The MRTU constructs are regulated by a cis-regulating element (promoter). […] A major difference between the CIS and TRANS system is that in CIS activities of endogenous TFs are measured, whereas the TRANS assay evaluates changes in activities of exogenous, chimeric NR-Gal4 proteins. […] At the end of 24 hour incubation, total RNA was isolated using TriZol reagent (Invitrogen). The isolated RNA is then reverse-transcribed using oligo(dT) primer and Mo-MLV reverse transcriptase (Invitrogen) with DNAse I (Ambion) treatment for 30 min. The one-tenth of the produced cDNA was amplified by PCR using Taq DNA polymerase (Invitrogen) and two reporter sequence-specific primers. The PCR products were fluorescently labeled by primer extension with 6-arboxyfluorescein (6-FAM) 5'-labeled reporter sequence-specific primer (2 min at 95 C, 20 s at 68 C and 10 min at 72 C) and these products were digested with 5U of HpaI (New England Biolabs) for 2h at 37 C. The fragments were purified using Qiaquick PCR columns (Qiagen), analyzed on an ABI 3130xL genetic analyzer (Applied Biosystems) with peak positions identified by using a set of X-rhodamine (ROX)-labeled MapMarker1000 molecular weight standards (BioVentures). The raw capillary electrophoresis data was processed using Attagraph software (Attagene).

Transcription factor E2F1 (Homo sapiens), sequence (Q01094 whole entry, looked up): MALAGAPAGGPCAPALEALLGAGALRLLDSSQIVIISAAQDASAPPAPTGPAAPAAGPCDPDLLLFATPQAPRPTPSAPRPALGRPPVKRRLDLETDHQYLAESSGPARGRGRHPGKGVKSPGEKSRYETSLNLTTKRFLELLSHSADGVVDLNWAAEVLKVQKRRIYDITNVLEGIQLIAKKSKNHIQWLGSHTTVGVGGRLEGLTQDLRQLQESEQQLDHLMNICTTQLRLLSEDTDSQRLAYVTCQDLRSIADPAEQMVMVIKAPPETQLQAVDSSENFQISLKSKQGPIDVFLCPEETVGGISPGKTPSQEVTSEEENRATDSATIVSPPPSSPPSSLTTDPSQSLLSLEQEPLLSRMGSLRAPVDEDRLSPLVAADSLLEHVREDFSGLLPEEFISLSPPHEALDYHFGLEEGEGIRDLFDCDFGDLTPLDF

| SMILES | outcome | AC50 |
| --- | --- | --- |
| FC(F)(F)C(F)(F)C(F)(F)C(F)(F)C(F)(F)C(F)(F)CCS | inactive |  |
| Cc1ccc(S(=O)(=O)NCl)cc1 | inactive |  |
| COC(=O)C1CCC(C(=O)OC)CC1 (stereo not given) | inactive |  |
| O=C(O)C(F)(F)C(F)(F)C(F)(F)C(F)(F)C(F)(F)C(F)(F)C(F)(F)C(F)(F)C(F)(F)C(F)F | inactive |  |
| Cc1ccc(S(=O)(=O)OCC(F)(F)C(F)(F)C(F)(F)C(F)(F)C(F)(F)C(F)F)cc1 | inactive |  |
| O=C(O)C(F)(F)C(F)(F)C(F)F | inactive |  |
| CC/C=C\CCOC(C)=O | inactive |  |
| O=C(O)C(F)(F)C(F)(F)C(F)(F)C(F)(F)C(F)(F)C(F)(F)C(F)(F)C(F)(F)Cl | inactive |  |
| OCC(F)(F)C(F)(F)C(F)(F)C(F)(F)C(F)(F)C(F)(F)F |  | 234 µM (active) |
| OC[C@@H](O)[C@@H](O)[C@H](O)[C@@H](O)CO | inactive |  |
| OCCCC(F)(F)C(F)(F)C(F)(F)F | inactive |  |
| CC(CCl)OP(=O)(OC(C)CCl)OC(C)CCl (stereo not given) | inactive |  |
| OCC(F)(F)C(F)(F)C(F)(F)C(F)(F)C(F)(F)C(F)F | inactive |  |
| O=S(=O)(O)C(F)(F)C(F)(F)C(F)(F)C(F)(F)C(F)(F)C(F)(F)C(F)(F)F | inactive |  |
| CCN(Cc1cccc(S(=O)(=O)O)c1)c1ccc(C(=C2C=CC(=[N+](CC)Cc3cccc(S(=O)(=O)O)c3)C=C2)c2ccc(O)cc2S(=O)(=O)[O-])cc1 | inactive |  |
| COC(OC(C)=O)c1ccccc1 (stereo not given) | inactive |  |
| FC1CC(F)(F)C(F)(F)C1(F)F (stereo not given) | inactive |  |
| C=C(C)C(=O)OCC(F)(F)C(F)(F)C(F)(F)F | inactive |  |
| O=C(O)C(F)(OC(F)(F)C(F)(OC(F)(F)C(F)(OC(F)(F)C(F)(F)C(F)(F)F)C(F)(F)F)C(F)(F)F)C(F)(F)F (stereo not given) | inactive |  |
| O=C(O)C(F)(F)C(F)(F)OC(F)(F)F | inactive |  |

| SMILES | outcome | AC50 |
| --- | --- | --- |
| FC(F)(F)C(F)(F)C(F)(F)N(C(F)(F)C(F)(F)C(F)(F)F)C(F)(F)C(F)(F)C(F)(F)F | inactive |  |
| c1ccc(-c2ccccc2-c2ccccc2)cc1 | inactive |  |
| CCCCCCCCCCCCCCCC[N+](C)(C)Cc1ccccc1 | inactive |  |
| O=C(O)C(F)(F)C(F)(F)F | inactive |  |
| CN(C)Cc1ccccc1O | inactive |  |
| O=C(O)C(F)(F)C(F)(F)C(F)(F)C(F)(F)F | inactive |  |
| C=CC/C=C/C/C=C/C/C=C/C | inactive |  |
| CCCCCCS | inactive |  |
| c1ccc(B(c2ccccc2)c2ccccc2)cc1 | inactive |  |
| Nc1ccc(S(=O)(=O)Nc2nccs2)cc1 | inactive |  |
| O=C(O)C(F)(F)C(F)(F)C(F)(F)C(F)(F)C(F)(F)C(F)(F)C(F)(F)C(F)(F)C(F)(F)C(F)(F)C(F)(F)C(F)(F)C(F)(F)F | inactive |  |
| Nc1ccc(Oc2cccc(Oc3ccc(N)cc3)c2)cc1 |  | 33.4 µM (active) |
| CC(C)OC(=O)c1ccccc1C(=O)OC(C)C | inactive |  |
| CCCCCCCCC(F)(F)C(F)(F)C(F)(F)C(F)(F)C(F)(F)C(F)(F)F | inactive |  |
| O=S(=O)(O)c1ccc2ccccc2c1 | inactive |  |
| CCCCCCC(C)OC(=O)CCCCC(=O)OC(C)CCCCCC (stereo not given) | inactive |  |
| CO[Si](OC)(c1ccccc1)c1ccccc1 | inactive |  |
| C=CC(=O)OCC(F)(F)C(F)(F)C(F)(F)C(F)(F)C(F)(F)C(F)(F)C(F)(F)F | inactive |  |
| FC(F)(F)C(F)(F)C(F)(F)C(F)(F)C(F)(F)C(F)(F)C(F)(F)Br | inactive |  |
| CC(=O)Nc1ccc(N=Nc2cc(C)ccc2O)cc1 | inactive |  |
